L3MBTL1 inh: inhibitors of human L3MBTL1; Q9Y468; 0.66% of 230,000 active; AlphaScreen L3MBTL1–H3K9me1 peptide binding; AID 485360; Potency, µM (doses to about 57.1 µM), inactives show at the highest dose activity, negative = inhibition, most hits filed as inhibitors; note: % is set by controls: 0 for no effect and ±100 for the full control effect; nearly all actives have a fitted effect of over 60% in size
Target sequence (Q9Y468 whole entry, looked up): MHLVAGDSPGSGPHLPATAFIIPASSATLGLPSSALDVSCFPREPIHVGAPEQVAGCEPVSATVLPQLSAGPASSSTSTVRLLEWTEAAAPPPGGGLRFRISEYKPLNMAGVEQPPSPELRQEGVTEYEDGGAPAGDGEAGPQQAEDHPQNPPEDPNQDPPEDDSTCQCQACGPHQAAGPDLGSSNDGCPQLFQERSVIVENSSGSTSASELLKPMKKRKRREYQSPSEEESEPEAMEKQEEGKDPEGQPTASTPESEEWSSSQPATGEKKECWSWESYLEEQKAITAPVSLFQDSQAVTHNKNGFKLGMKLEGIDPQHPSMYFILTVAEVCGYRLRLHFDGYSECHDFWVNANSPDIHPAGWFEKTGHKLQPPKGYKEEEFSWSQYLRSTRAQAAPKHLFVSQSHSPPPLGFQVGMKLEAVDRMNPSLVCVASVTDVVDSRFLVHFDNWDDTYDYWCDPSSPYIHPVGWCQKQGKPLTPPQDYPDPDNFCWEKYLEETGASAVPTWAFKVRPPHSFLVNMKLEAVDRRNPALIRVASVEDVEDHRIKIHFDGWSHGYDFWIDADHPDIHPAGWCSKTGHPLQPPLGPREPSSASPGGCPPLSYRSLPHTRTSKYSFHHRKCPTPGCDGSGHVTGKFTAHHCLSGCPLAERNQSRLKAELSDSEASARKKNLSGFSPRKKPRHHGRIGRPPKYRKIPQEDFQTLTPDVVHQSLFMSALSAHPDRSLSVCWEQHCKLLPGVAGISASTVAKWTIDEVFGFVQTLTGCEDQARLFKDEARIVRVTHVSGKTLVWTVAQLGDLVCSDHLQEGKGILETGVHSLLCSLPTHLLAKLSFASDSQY
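L3MBTL1 50 nM + b-AHA-H3(1-15)K9me1 75 nM, 30 min RT; compound added, 30 min RT; streptavidin donor/Ni-chelate acceptor beads 10 ug/mL each final, 30 min RT dark; AlphaScreen read.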
BAZ2B block: BAZ2B (human) inhibition; AlphaScreen BAZ2B-H3K14Ac peptide displacement; 4.4% of 360,000 active; Potency, µM (doses to about 114 µM), inactives show at the highest dose activity change, negative = inhibition, most hits filed as inhibitors; AID 504333; note: % is set by controls: 0 for no effect and ±100 for the full control effect; nearly all actives have a fitted effect of over 60% in size
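Multi-concentration screen (max 110 uM) measuring displacement of acetylated histone H3 peptide from BAZ2B by AlphaScreen, using 50 nM protein, 50 nM peptide and 10 ug/mL streptavidin donor plus Ni-chelate acceptor beads.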
Sfp inh: blocks B. subtilis Sfp PPTase activity; Q9F4F7; Biochemical Sfp PPTase activity, qHTS; Potency, µM, for inactives: largest response in the series, negative = inhibition, hits mostly inhibitors; 3.5% of 310,000 active; AID 1490;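 note: the enzyme is Sfp with the accession as filed and its product quenches rhodamine fluorescence; 0% = enzyme reaction without inhibitor and -100% = no enzyme wells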
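After 15 min at room temperature with compound, 15 nM Sfp received 5 uM rhodamine-CoA plus 12.5 uM BHQ-2-ybbR (50 mM Hepes pH 7.6, 10 mM MgCl2). Rate came from the fluorescence difference over 30 min, ex 525/em 598 nm.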
G9a inh: inhibitors of human histone lysine methyltransferase G9a | Q96KQ7 | G9a H3K9 monomethylation, AlphaScreen, 2 h | Potency, µM (doses to about 102 µM), for inactives: at the top dose activity, negative = inhibition, most hits filed as inhibitors | 8.8% of 350,000 active | AID 504332; note: % is set by controls: 0 for no effect and ±100 for the full control effect; nearly all actives have a fitted effect of over 75% in size
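Using a bead-based AlphaScreen, monomethylated H3K9 product from 2 h room-temperature reactions (G9a 20 nM, peptide 500 nM, SAM 20 uM) was detected with 0.5 ug/mL rabbit anti-H3K9me1 antibody.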
JMJD2A Tudor inh: blocks the human JMJD2A Tudor domain | AlphaScreen JMJD2A-Tudor / H3K4me3 peptide binding | Potency, µM (doses to about 114 µM), inactives show at the highest dose activity change, negative = inhibition, most hits filed as inhibitors | 4.4% of 390,000 active; note: % is set by controls: 0 for no effect and ±100 for the full control effect; nearly all actives have a fitted effect of over 50% in size
HP1b chromo inh: HP1-beta chromodomain-methylated histone interaction inhibition. P83916. AlphaScreen HP1-beta / biotin-H3K9me3 peptide binding. Potency, µM (titrated, usually from 114 µM), for the others: at the top dose activity change, negative = inhibition, most hits filed as inhibitors. 0.56% of 390,000 active; note: nearly all actives have a fitted effect of over 70% in size
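Compound inhibition of the preformed complex between 50 nM HP1-beta and 50 nM biotinylated H3K9me3 peptide was read by AlphaScreen. Buffer was PBS pH 7.4 with 0.01% Tween-20. Incubations ran 30 min at room temperature, with 10 ug/mL donor/acceptor beads.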
* hit, by the source's call; [ ] = another dose, or the depositor's remark. An excerpt weighted towards active compounds, which were near 12% of everything screened. Calls come from the whole dose curve; as a rule, active = well fitted curve in the direction sought with a large enough effect; inconclusive = small, poorly fitted or top-dose-only effect, or another doubt; inactive = no such curve, though single readings can be large; an effect the other way counts as inactive or inconclusive. Potency is the fitted concentration of half-maximal effect.

`O=C(O)c1ccccc1NN=C1CCCCC1` gave L3MBTL1 inh -10%, BAZ2B block -9%, Sfp inh -12%, G9a inh 8.9µM*, JMJD2A Tudor inh inconclusive and HP1b chromo inh 7%.
Screening COc1ccc(C(c2nnnn2Cc2ccccc2)N2CCN(C(=O)c3ccco3)CC2)cc1 (stereo not drawn) returned L3MBTL1 inh -3%, BAZ2B block -34%, Sfp inh 4%, G9a inh 56µM*, JMJD2A Tudor inh -3%[11.4 µM] and HP1b chromo inh 27%.
For Cc1cccc(-n2c(C)c(C)c3c(N)ncnc32)c1 the results were BAZ2B block -31%, Sfp inh 11%, G9a inh 50µM*, JMJD2A Tudor inh inconclusive and HP1b chromo inh -26%.
COc1ccc(N2CC(C(=O)Nc3ccc(S(=O)(=O)N4CCCCC4)cc3)CC2=O)cc1 (stereo not drawn) was read as BAZ2B block -22%, Sfp inh -9%, JMJD2A Tudor inh -19% and HP1b chromo inh 15%.
CCC(C)N(C(=O)COC(=O)CSc1ccc([N+](=O)[O-])cc1)C1CCS(=O)(=O)C1 (stereo not drawn) was read as BAZ2B block -27%, Sfp inh -11%, G9a inh 40µM*, JMJD2A Tudor inh -8% and HP1b chromo inh 19%.
`CC(C)Oc1cccc(C(=O)NC(=S)Nc2cccc(NC(=O)c3ccccc3Cl)c2)c1` gave L3MBTL1 inh -11%, BAZ2B block -11%, Sfp inh 4%, G9a inh 6%[59 µM], JMJD2A Tudor inh -33% and HP1b chromo inh 21%.
CC(=O)c1c(C)[nH]c(C(=O)OCC(=O)c2c[nH]c3ccccc23)c1C was read as L3MBTL1 inh -1%, BAZ2B block 0%, G9a inh -66%[12.7 µM], JMJD2A Tudor inh -24% and HP1b chromo inh 16%.
CCCCCC(=O)N(O)C1CC(=O)N(c2ccccc2)C1=O (stereo not drawn) was read as L3MBTL1 inh 3%, BAZ2B block -29%, Sfp inh 13µM*, G9a inh 1.4µM*, JMJD2A Tudor inh 22µM* and HP1b chromo inh -78%.
For CCN1CCN(C(=O)Cn2ncc3c([nH]c4ccccc43)c2=O)CC1 the results were BAZ2B block -17%, Sfp inh 10%, G9a inh -8%, JMJD2A Tudor inh -2% and HP1b chromo inh 26%.
CCN(CCNC(=O)C1CCCN(Cc2nc(-c3ccc(OC)cc3)oc2C)C1)c1ccccc1 (stereo not drawn) was read as L3MBTL1 inh inconclusive, BAZ2B block 11µM*, Sfp inh inconclusive, G9a inh -32%[12.7 µM], JMJD2A Tudor inh 32µM* and HP1b chromo inh -42%.
Screening O=C(c1ccc(Cl)cc1)C1CCN(Cc2ccccc2)CC1 returned L3MBTL1 inh -2%, BAZ2B block -21%, Sfp inh -2%, G9a inh -2%, JMJD2A Tudor inh -6% and HP1b chromo inh 53%.
For Cc1cccc(NC(=O)C2C3C=CC(O3)C2C(=O)O)c1C (stereo not drawn) the results were BAZ2B block -5%, Sfp inh -8%, G9a inh 35µM*, JMJD2A Tudor inh -32% and HP1b chromo inh 47%.
For O=C1C2=C(c3ccccc31)[N+](=O)[C@@H]1CCCC[C@@H]1N2[O-] the results were L3MBTL1 inh -1%, BAZ2B block -11%, Sfp inh 56µM*, G9a inh inconclusive, JMJD2A Tudor inh -26% and HP1b chromo inh 5%.
Screening COc1ccc(NC(=S)Nc2cnc3ccccc3c2)c(OC)c1 returned L3MBTL1 inh -7%[11.4 µM], BAZ2B block inconclusive, Sfp inh -1%, G9a inh inconclusive, JMJD2A Tudor inh 1% and HP1b chromo inh 26%.
For CN(C)c1ccc(C(=O)/C=C/c2ccccc2)cc1 the results were L3MBTL1 inh 11%, BAZ2B block 0%, Sfp inh -28%, G9a inh 2%, JMJD2A Tudor inh -5% and HP1b chromo inh 34%.
Screening Cn1cnc(C(=O)N2CCc3ccccc3C2)c1C(=O)N1CCc2ccccc2C1 returned L3MBTL1 inh 4%, JMJD2A Tudor inh 16µM* and HP1b chromo inh inconclusive.
Screening NCC1CCC(C(=O)O)CC1 (stereo not drawn) returned Sfp inh 17% and G9a inh 28%[21.5 µM].
Screening S=C(NCc1ccco1)Nc1ccc(Br)cn1 returned BAZ2B block 10%, Sfp inh -11%, G9a inh 63%, JMJD2A Tudor inh -14% and HP1b chromo inh 16%.
`CC(=O)Nc1cccc(NC(=O)Nc2ccc(C)c(Cl)c2)c1` gave L3MBTL1 inh 10%, BAZ2B block 3%, Sfp inh 7%, G9a inh 12%, JMJD2A Tudor inh -21% and HP1b chromo inh 2%.
`CCOC(=O)c1c(NC(=O)OC)sc(C(=O)N(CC)CC)c1C` gave L3MBTL1 inh 14%, BAZ2B block -4%, Sfp inh 22µM*, G9a inh inconclusive, JMJD2A Tudor inh -8% and HP1b chromo inh 16%.
For Cc1noc(-c2ccc(N(C)Cc3ccccc3)c([N+](=O)[O-])c2)n1 the results were BAZ2B block 3%, G9a inh -6%[59 µM], JMJD2A Tudor inh -16% and HP1b chromo inh 14%.
`COc1ccc2nc(-c3ccco3)c(-c3ccco3)nc2c1` gave BAZ2B block 50µM*, Sfp inh 7.1µM*, G9a inh inconclusive, JMJD2A Tudor inh inconclusive and HP1b chromo inh -19%.
Screening COCCN(C(=O)CSc1nc(-c2ccccc2)cn1N)c1c(N)n(Cc2ccccc2)c(=O)[nH]c1=O returned L3MBTL1 inh -11%, BAZ2B block -2%, G9a inh 8.9µM*, JMJD2A Tudor inh -24% and HP1b chromo inh 33%.
`Cc1cccc(CN(C)CCc2ccccn2)c1` gave L3MBTL1 inh -4%, BAZ2B block inconclusive, Sfp inh -20%, G9a inh inconclusive, JMJD2A Tudor inh 3.2µM* and HP1b chromo inh inconclusive.
`COc1ccc(C(=O)NNC(=S)NC(=O)c2cccs2)cc1` gave BAZ2B block -12%, Sfp inh 24%, G9a inh 40µM*, JMJD2A Tudor inh -21% and HP1b chromo inh 28%.
CC(C)(C)NCCOc1ccc(Br)cc1 was read as BAZ2B block inconclusive, Sfp inh -11%, G9a inh 18µM*, JMJD2A Tudor inh 3.5µM* and HP1b chromo inh -33%.

Compound activity (PubChem)
